We go through six compounds from PubChem BioAssay.

Values joined by “and” are separate entries in the source; they are usually repeats but may differ in a detail not shown here. Equal entries are not always repeated. Inconclusive results are not listed. Active and inactive are the calls of the source.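 Rule for the calls, unless noted: active = compound raises GLP1 secretion from the human gut endocrine cells, with no numeric limit stated; inactive = the rest.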

Assay [1] in a line: stimulators of nuclear beta-catenin in C2C12, primary screen, imaging, WNT3A-conditioned medium, mouse C2C12, NPC library (AID 1117326; in the data active = nuclear beta-catenin stimulation mostly above about 4.2%, no sharp cut-off; inactive = mostly below about 10%). Conditions: stronger effect = higher value.
Assay [2] can be described thus: stimulators of insulin release from INS-1E, primary screen, cell-based, 5 mM glucose, NPC library (AID 1117329;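 active = compound raises insulin release from rat beta cells at 5 mM glucose, no numeric limit stated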). The note with it: rat INS-1E insulin secretion, at 10 µM, stronger effect = higher value.
Assay [3] in a line: growth inhibition of GSK3B-pretreated HCT116 cells – cell-based, CellTiter-Glo, 0.2 to 20 µM (AID 1117336;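 active = compounds lowering colon cancer cell viability after pretreatment blocking the GSK3B kinase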). The note with it: HCT116 viability after GSK3B inhibitor, at 20 µM, stronger effect = higher value. Background: ATP-based viability assays read luminescence as a measure of living cells.
Assay [4] is described as follows: inhibition of endothelial tube formation, primary screen, imaging, VEGF stimulated, CD31 staining, tube area, NPC library (AID 1117340;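 active = compound that reduces growth-factor-driven endothelial tube area in a mixed cell culture, no cutoff stated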). The note with it: VEGF-stimulated ADSC/ECFC co-culture, at 10 µM, stronger effect = higher value.
Assay [5] is described as follows: glucagon-like peptide 1 release enhancers, primary assay, NCI-H716 cell line, NPC library (AID 1117341). Conditions: NCI-H716 cells, at 10 µM, stronger effect = higher value.
A short description of assay [6]: HCT116 colon cancer cell growth inhibition, primary screen, CellTiter-Glo luminescence, NPC library (AID 1117342;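 active = compounds that lower survival of HCT116 colon cancer cells in the luminescence readout, no numeric limit stated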). Conditions: at 20 µM (top of the series).
The nature of assay [7]: CellTiter-Glo luminescent readout of SW480 viability loss, NPC library primary (AID 1117343;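 active = compounds that lower viability of the colon cancer cells in the luminescence readout, with no numeric limit stated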). The note with it: CellTiter-Glo luminescence; at 20 µM (top of the series) unless noted.
A short description of assay [8]: decreased DLD-1 cellular survival, CellTiter-Glo luminescent readout, NPC compound collection, primary HTS (AID 1117346;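 active = compounds that lower survival of DLD-1 colon cancer cells in the luminescence readout, no cutoff given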). The note with it: DLD-1 viability, CellTiter-Glo luminescence; at 20 µM (top of the series).
Assay [9] in a line: sensitizers of A549 cells to miR-34 induction, primary screen, imaging, A549 dox-inducible miR-34, nuclei and caspase counts (AID 1347080;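 active = compounds whose cell count with miR-34 switched on is under 0.7 times the count with it off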). The note with it: A549 miR-34 inducible, Hoechst nuclei count, 48 h.
Assay [10] in a line: hESC survival regulators, cell-based (AID 493140; call rule not given here;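 note: cells exposed to compounds for four days before counting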). The note with it: human embryonic stem cell survival screen; stronger effect = higher value.
Assay [11] can be described thus: liver-stage malaria parasite growth inhibition, primary screen, cell-based, HepG2, luciferase luminescence, HepG2 viability (AID 624349; in the data active = parasite load remaining mostly below about 12%, no sharp cut-off; inactive = mostly above about 10%;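 note: 100% = mean of DMSO negative control wells on the same plate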). The note with it: P. berghei liver stage in HepG2, luciferase luminescence, concentration not given here; parasite load remaining: stronger effect = lower value; viability: measured here: HepG2 viability without parasites.
Assay [12] in a line: survival rescue of mitochondrial mutant cells in low glucose, primary screen, MELAS cybrids, Rieske KO mouse fibroblasts, CellTiter-Glo (AID 1508586;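 active = mean z-score across replicates of 1.96 or higher in either the MELAS or the Rieske mutant cell line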;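 note: z relative to plate mean and SD of compound and empty wells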).
In assay [13] the target is ATP-dependent translocase ABCB1 (Homo sapiens) (UniProt P08183). As to the kind of experiment: MDR1 (ABCB1) efflux transporter inhibition, cell-based (AID 377; in the data active = fluorescence slope change above about 50%). The note with it: MDR1-expressing cells, fluorescent substrate accumulation slope; stronger effect = higher value; concentration not given here.
[14] abbreviates: stronger effect = lower value, cell number ratio, induced over uninduced.
The mark [15] stands for this setting: measured here: relative caspase fold change +Dox/-Dox.
Where [16] appears, read: measured here: total cells with miR-34 induction, stronger effect = lower value.
The mark [17] stands for this setting: measured here: total cells without miR-34 induction.
[18] abbreviates: MELAS cybrid survival, CellTiter-Glo 48 h, stronger effect = higher value.
Where [19] appears, read: Rieske KO mouse fibroblast survival, CellTiter-Glo 72 h.

ATP-dependent translocase ABCB1 (Homo sapiens), sequence (P08183 whole entry, looked up): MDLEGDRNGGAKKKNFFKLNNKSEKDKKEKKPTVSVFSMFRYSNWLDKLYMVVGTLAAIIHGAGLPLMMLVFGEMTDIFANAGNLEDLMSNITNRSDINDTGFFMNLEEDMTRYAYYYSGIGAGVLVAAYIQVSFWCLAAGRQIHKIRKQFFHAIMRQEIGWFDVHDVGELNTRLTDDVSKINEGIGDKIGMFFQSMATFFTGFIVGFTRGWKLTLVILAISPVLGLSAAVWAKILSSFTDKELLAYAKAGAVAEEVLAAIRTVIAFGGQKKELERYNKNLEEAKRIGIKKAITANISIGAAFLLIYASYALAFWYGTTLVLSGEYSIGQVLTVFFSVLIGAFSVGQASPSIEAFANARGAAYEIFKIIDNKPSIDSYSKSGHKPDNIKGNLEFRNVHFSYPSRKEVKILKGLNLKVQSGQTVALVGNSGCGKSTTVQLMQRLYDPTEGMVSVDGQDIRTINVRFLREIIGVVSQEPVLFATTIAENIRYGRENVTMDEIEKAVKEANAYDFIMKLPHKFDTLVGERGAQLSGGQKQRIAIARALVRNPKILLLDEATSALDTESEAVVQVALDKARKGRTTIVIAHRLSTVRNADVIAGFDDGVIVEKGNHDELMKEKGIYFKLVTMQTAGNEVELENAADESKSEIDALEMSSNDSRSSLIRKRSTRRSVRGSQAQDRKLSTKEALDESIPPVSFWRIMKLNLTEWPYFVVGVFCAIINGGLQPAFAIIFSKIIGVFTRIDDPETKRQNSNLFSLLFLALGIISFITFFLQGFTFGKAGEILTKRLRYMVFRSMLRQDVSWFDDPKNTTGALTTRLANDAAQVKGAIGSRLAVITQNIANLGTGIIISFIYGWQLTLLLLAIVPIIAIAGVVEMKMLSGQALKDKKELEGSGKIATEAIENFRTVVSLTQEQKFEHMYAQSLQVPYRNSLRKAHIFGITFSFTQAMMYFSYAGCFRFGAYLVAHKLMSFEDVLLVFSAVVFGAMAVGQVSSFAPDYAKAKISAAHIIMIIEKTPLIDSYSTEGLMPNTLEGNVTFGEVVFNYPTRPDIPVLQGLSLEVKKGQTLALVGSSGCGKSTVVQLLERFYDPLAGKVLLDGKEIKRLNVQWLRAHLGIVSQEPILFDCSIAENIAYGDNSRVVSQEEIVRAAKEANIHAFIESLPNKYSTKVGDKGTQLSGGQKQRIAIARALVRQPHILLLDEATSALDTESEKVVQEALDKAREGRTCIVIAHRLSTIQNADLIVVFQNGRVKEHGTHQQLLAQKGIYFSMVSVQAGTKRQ

Turning to `CC1(C)CC1C(=O)NC(=CCCCCSCC(N)C(=O)O)C(=O)O` (centres undefined), the nuclear beta-catenin stimulation in [1] (at 10 µM) was -2.2% (inactive); in [1] (stimulation, at 2 µM), -0.6%. Also, the insulin secretion stimulation in assay [2] was 2.2% (inactive). The viability decrease in assay [3] was 15.4% (inactive). The tube area decrease in [4] is 26.1% (inactive). The GLP1 secretion stimulation in assay [5] is -4.3% (inactive). Besides, the inhibition of viability in [6] is 37.8% (inactive). In addition, the viability decrease (inhibition) was 28.9% (inactive) in assay [7] and -4% (inactive) in assay [8]. Besides, the fold change in assay [9] (setting [14]) was 0.936 (inactive); in assay [9] (setting [15]), 1.99. Besides, the values for the cell count in assay [9] (setting [16]) and in [9] (setting [17]) were 9810 and 10500, respectively.

The viability is a read-out of living cells in per cent, often relative to untreated cells. With `CCC(C)(CN(C)C)OC(=O)c1ccccc1` (centres undefined), in assay [10], the survival was 26.8 (inactive). Besides, the parasite load remaining in [11] is 38.1% (inactive) and 188% (inactive). Also, the viability in assay [11] is 56.2% and 90.3%. The nuclear beta-catenin stimulation is -2.1% (inactive) in assay [1] (at 10 µM) and -1.6% in assay [1] (stimulation, at 2 µM). Moreover, the insulin secretion stimulation in assay [2] is 3% (inactive). The viability decrease in assay [3] was -25.9% (inactive). Besides, the tube area decrease in assay [4] was -3.6% (inactive). Further, in assay [5], the GLP1 secretion stimulation is -1.9% (inactive). Besides, the inhibition of viability in assay [6] is -6.83% (inactive). Moreover, the viability decrease (inhibition) in assay [7] was 7.2% (inactive); in assay [8], -17.6% (inactive). The fold change in assay [9] (setting [14]) was 0.964 (inactive); in [9] (setting [15]), 0.9. The results for the cell count in assay [9] (setting [16]) and in [9] (setting [17]) were 8680 and 9000, respectively. Further, the z-score in [12] (setting [18]) is 0.476 (inactive); in assay [12] (setting [19]), -0.277.

On to `NC(=O)OCC(O)COc1ccc(Cl)cc1` (centres undefined), for which, in assay [13], the fluorescence slope change is 58.8% (active). Moreover, in assay [10], the survival is 16.6 (inactive). Moreover, in [11], the parasite load remaining was 52.4% (inactive) and 99.4% (inactive). For the same compound, the viability in [11] is 46% and 92.9%. In addition, the nuclear beta-catenin stimulation in [1] (at 10 µM) was -1.4% (inactive); in [1] (stimulation, at 2 µM), -0.6%. Also, the insulin secretion stimulation in assay [2] was 1.2% (inactive). In addition, in assay [3], the viability decrease was 0.2% (inactive). Also, the tube area decrease in [4] was -23.7% (inactive). In addition, the GLP1 secretion stimulation in assay [5] is -0.6% (inactive). Also, the inhibition of viability in assay [6] is 8.4% (inactive). Besides, the viability decrease (inhibition) is 4.1% (inactive) in assay [7] and 11.4% (inactive) in assay [8]. Moreover, the values for the fold change in [9] (setting [14]) and in [9] (setting [15]) were 0.864 (inactive) and 2.23, respectively. Also, the values for the cell count in assay [9] (setting [16]) and in assay [9] (setting [17]) were 8110 and 9380, respectively. Also, the figures for the z-score in assay [12] (setting [18]) and in assay [12] (setting [19]) were -0.968 (inactive) and -0.0882, respectively.

Consider `O=C(OCCOCCO)c1ccccc1Nc1cccc(C(F)(F)F)c1`, for which the survival in assay [10] is 2.08 (inactive). The nuclear beta-catenin stimulation in assay [1] (at 10 µM) was -1.7% (inactive); in [1] (stimulation, at 2 µM), -0.5%. Moreover, the insulin secretion stimulation in assay [2] was 0.3% (inactive). Moreover, in [3], the viability decrease is 79.4% (active). Also, the tube area decrease in [4] is 13.5% (inactive). Also, the GLP1 secretion stimulation in assay [5] was -1.6% (inactive). Besides, in [6], the inhibition of viability is 81.8% (active). Also, the results for the viability decrease (inhibition) in [7] and in assay [8] were 54.2% (active) and 45.7% (inactive), respectively. The z-score is 0.681 (inactive) in assay [12] (setting [18]) and 0.111 in assay [12] (setting [19]).

For `CCC1C(=O)OCC1Cc1cncn1C` (centres undefined), the nuclear beta-catenin stimulation in assay [1] (at 10 µM) is 0.7% (inactive); in assay [1] (stimulation, at 2 µM), 20%. Moreover, the insulin secretion stimulation in assay [2] was 3.7% (inactive). The viability decrease in [3] was 2.7% (inactive). Besides, the tube area decrease in assay [4] is -1.1% (active). For the same compound, the GLP1 secretion stimulation in assay [5] was 1.2% (inactive). The inhibition of viability in assay [6] is 8.9% (inactive). Moreover, the results for the viability decrease (inhibition) in [7] and in assay [8] were -14.8% (inactive) and -20.6% (inactive), respectively.

With `O=P(O)(O)C(Cl)(Cl)P(=O)(O)O`, the parasite load remaining in assay [11] is 33.9% (inactive). This compound also came in with a viability in [11] of 100%. Besides, the nuclear beta-catenin stimulation is 1% (inactive) in assay [1] (at 10 µM) and 0.9% in assay [1] (stimulation, at 2 µM). The insulin secretion stimulation in assay [2] is 5.1% (inactive). In addition, the viability decrease in assay [3] is -1.2% (inactive). Besides, the tube area decrease in assay [4] was 26.4% (inactive). In [5], the GLP1 secretion stimulation is -4.3% (inactive). Moreover, the inhibition of viability in assay [6] was 11.1% (inactive). In addition, the values for the viability decrease (inhibition) in assay [7] and in [8] were 26.6% (inactive) and -2.9% (inactive), respectively. Moreover, the z-score in assay [12] (setting [18]) was 0.218 (inactive); in assay [12] (setting [19]) it was -0.285.
